Reference: PubChem BioAssay (NCATS)
Inconclusive results are not listed. Entries that show only a call come without a potency. Activity calls are given as the source filed them. Calls come from the whole dose curve; as a rule, active = well fitted inhibition curve with a large enough effect; inconclusive = small, poorly fitted or top-dose-only effect; inactive = flat fitted curve, though single readings scatter.

target: Phospholipid hydroperoxide glutathione peroxidase GPX4 (Homo sapiens) (UniProt P36969); test: Primary qHTS Assay for Inhibitors of Recombinant Selenoprotein Glutathione Peroxidase 4 (GPX4) (AID 1845192); settings: recombinant GPX4, GR-coupled NADPH fluorescence, 15 min; series mostly up to 50 µM; note: nearly all actives have a fitted effect of over 65% in size
Text: Assay Provider: Elias S.J. Arner MD PhD.
Department of Medical Biochemistry and Biophysics
Karolinska Institutet, Solna, Stockholm, Sweden
Selenoprotein glutathione peroxidases (GPX), like the ubiquitously expressed GPX1 and the ferroptosis modulator GPX4, enact their antioxidant activities by reducing hydroperoxides using glutathione. […] GPX1 and GPX4 inhibitors have thus shown promise as anti-cancer agents. Existing inhibitors are often promiscuous, or modulate GPX activity only indirectly, so novel direct inhibitors identified through screening against GPX1 and GPX4 could be valuable. Here, we developed optimized glutathione reductase (GR)-coupled GPX assays for the biochemical high-throughput screen (HTS) of almost 12,000 compounds with known mechanisms of action. Initial hits were triaged using a GR counter-screen, assessed for isoform specificity using a separate GPX2 assay, and were assessed for general selenocysteine-targeting activity using a thioredoxin reductase (TXNRD1) assay. With this suite of assays, we identified novel GPX1/GPX2- and GPX4-specific inhibitors and can here present a validated pipeline for future discovery research for selenoprotein-targeting agents.
SEQUENCE No. (e.g., 1, 2, 3, etc.); […] (e.g., Cells, Incubation, Reagent, etc.); VALUE; DESCRIPTION.
1; Reagent 1; 3 uL; 333.33 nM GPx4 enzyme or no enzyme control in 1536-well, black, solid Greiner assay plate.
2; Compound; 25 nL; Kalypsis pin tool (Wako USA) equipped with a 1536-well pin head.
3; Incubation; 30 min; room temperature.
4; Reagent 2; 1 uL; 500 nM GR, 5 mM GSH, 2.5 mM NADPH solution
5; Reagent 3; 1 uL; 2.5 mM CHP in 50% EtOH.
6; Detection; Fluorescence; ViewLux microplate reader, excitation 340 nm and emission 450 nm.
7; Incubation; 15 min; room temperature.
8; Detection; Fluorescence; ViewLux microplate reader, excitation 340 nm and emission 450 nm.
NOTES (numbers refer to Sequence numbers above)
1. 3 µL of 333.33 nM GPX4 and 0.016% BSA in assay buffer (50 mM Tris-HCl, 2 mM EDTA (pH 7.5), 150 mM NaCl) was added to columns 3-48 of 1536-well plates using a BioRAPTR Flying Reagent Dispenser (Let's Go Robotics (LGR), Carlsbad, CA). A no-enzyme control (0.01% BSA in TES assay buffer) was added to columns 1-2.
2. 25 nL, library and DMSO controls were added to each well with a pin tool (Kalypsys).
3. The assay plates were incubated for 30 minutes at room temperature.
4. 1 µL of master mix (500 nM glutathione reductase (GR), 5 mM reduced glutathione (GSH), 2.5 mM NADPH in assay buffer) was added.
5. 1 µL of cumene hydroperoxide (CHP) ([2.5 mM] in 50% EtOH) was then added within 5 minutes to initiate the reaction. Final concentrations were: 200 nM GPX4, 1 mM GSH, 0.5 mM CHP, 0.5 mM NADPH, 100 nM GR, 0.01% BSA.
6. Initial fluorescence readout (t=0) at 340/450 nm was measured using a ViewLux multimodal detector (PerkinElmer, Waltham, MA).
8. Endpoint fluorescence readout (t=15) at 340/450 nm was measured 15 min after room temperature incubation.

Sequence of Phospholipid hydroperoxide glutathione peroxidase GPX4 (Homo sapiens) (P36969 whole entry, looked up): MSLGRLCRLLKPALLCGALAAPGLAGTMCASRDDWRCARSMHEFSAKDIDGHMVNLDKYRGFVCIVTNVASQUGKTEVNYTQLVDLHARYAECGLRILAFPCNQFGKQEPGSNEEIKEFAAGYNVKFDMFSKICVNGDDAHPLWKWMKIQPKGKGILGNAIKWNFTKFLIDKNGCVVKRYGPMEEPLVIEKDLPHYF

| Compound | Potency | outcome |
| --- | --- | --- |
| C#CCN(C)Cc1ccccc1 | inactive | – |
| CCCCC(CC)COC(=O)c1ccccc1O (stereo not given) | inactive | – |
| CC(=O)NC(Cc1ccccc1)C(=O)O (stereo not given) | inactive | – |
| NC(=O)NC(=O)Cc1ccccc1 | inactive | – |
| Oc1ccc(C(O)CNCCCCCCNCC(O)c2ccc(O)c(O)c2)cc1O (stereo not given) | inactive | – |
| CCOC(=O)[C@H](CCc1ccccc1)N[C@@H](C)C(=O)N1C(=O)N(C)C[C@H]1C(=O)O | inactive | – |
| C[C@](N)(Cc1ccc(O)cc1)C(=O)O | inactive | – |
| NS(=O)(=O)c1cc2c(cc1Cl)NC(CSCc1ccccc1)=NS2(=O)=O | inactive | – |
| CSc1ccc2c(c1)C(N1CCN(C)CC1)Cc1ccccc1S2 (stereo not given) | inactive | – |
| C[C@]12CC[C@@H]3c4ccc(O)cc4CC[C@H]3[C@@H]1CCC2=O | inactive | – |
| NCCNCCNCCNCCN | – | inactive [at 9.73 µM] |
| NC(CSCC(=O)O)C(=O)O (stereo not given) | inactive | – |
| O=C(CCCN1CCN(c2ccccn2)CC1)c1ccc(F)cc1 | inactive | – |
| CN(C)CCN(Cc1ccccc1)c1ccccn1 | inactive | – |
| CN(C)CC[C@@H](c1ccc(Cl)cc1)c1ccccn1 | inactive | – |
| CC(C(O)c1ccc(O)cc1)N1CCC(Cc2ccccc2)CC1 (stereo not given) | inactive | – |
| C[C@]12C[C@H](O)[C@H]3[C@@H](CCC4=CC(=O)CC[C@@]43C)[C@@H]1CC[C@@H]2C(=O)CO | inactive | – |
| CC(C)(C(=O)O)c1ccc(C(O)CCCN2CCC(C(O)(c3ccccc3)c3ccccc3)CC2)cc1 (stereo not given) | inactive | – |
| O=C1O[C@H]([C@@H](O)CO)C(O)=C1O | inactive | – |
| O=C1NC(=O)[C@@]2(CCOc3ccc(F)cc32)N1 | inactive | – |

| Compound | Potency | outcome |
| --- | --- | --- |
| CCCCOc1cc(C(=O)OCCN(CC)CC)ccc1N | inactive | – |
| CCN(CC)CCOC(=O)C1(C2CCCCC2)CCCCC1 | inactive | – |
| Nc1ccc(S(=O)(=O)Nc2ccc(Cl)nn2)cc1 | inactive | – |
| CC(O)COc1ccccc1 (stereo not given) | inactive | – |
| CN1CCOC(c2ccccc2)c2ccccc2C1 (stereo not given) | inactive | – |
| O=C1c2c(O)cccc2Cc2cccc(O)c21 | inactive | – |
| CC(C)(C)[C@]1(O)CCN2C[C@H]3c4ccccc4CCc4cccc(c43)[C@@H]2C1 | inactive | – |
| NCC(=O)CCC(=O)O | inactive | – |
| CC(C)(O)c1ccccc1CC[C@@H](SCC1(CC(=O)O)CC1)c1cccc(/C=C/c2ccc3ccc(Cl)cc3n2)c1 | inactive | – |
| CC(=O)Oc1c(C)c(C)c2c(c1C)CC[C@@](C)(CCC[C@H](C)CCC[C@H](C)CCCC(C)C)O2 | inactive | – |
| CCN(CC)C(=O)Nc1ccc(OCC(O)CNC(C)(C)C)c(C(C)=O)c1 (stereo not given) | inactive | – |
| CNC(=O)Oc1ccc2c(c1)[C@]1(C)CCN(C)[C@@H]1N2C | inactive | – |
| O=c1cc[nH]c(=O)[nH]1 | inactive | – |
| Cc1ncc(COP(=O)(O)O)c(C=O)c1O | inactive | – |
| CCCn1cnc2c1c(=O)n(CCCCC(C)=O)c(=O)n2C | inactive | – |
| Nc1cc(=O)[nH]c(N)n1 | inactive | – |
| C[C@@H]1CN(c2c(F)c(F)c3c(=O)c(C(=O)O)cn(C4CC4)c3c2F)C[C@H](C)N1 | inactive | – |
| CCn1cc(C(=O)O)c(=O)c2cnc(N3CCNCC3)nc21 | inactive | – |
| NCCNCCNCCN | inactive | – |
| N=c1c[n+](N2CCOCC2)[n-]o1 | inactive | – |
